# Results filed as inconclusive are left out. The source made the active and inactive calls. The calls were made as follows: active = hit-call score of the fitted dose curve at least 0.9, where 1 is the maximum; inconclusive = response in the unintended direction; inactive = score below 0.9.
# Tests used:
# [1] = molecular target: Androgen Receptor/SRC-1 Co-activator, AR (gene 367) (UniProt P10275); assay: OT_AR_ARSRC1_0960: Odyssey Thera (OT) 16-hour HEK293T Protein-Complementation Assay for Androgen Receptor/SRC-1 Co-activator (AID 2283353);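 also: actives raise the signal above DMSO so potency reflects increased AR and SRC-1 complex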
# Procedure, shortened: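 Stable HEK293T line carries AR and SRC-1 each linked to a Venus fragment; chemicals are applied for 16 h, cells imaged at two wavelengths, and the 488 nm nucleus/cytoplasm ratio is taken as the signal, rising relative to DMSO.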
# [2] = molecular target: Androgen Receptor/SRC-1 Co-activator, AR (gene 367) (UniProt P10275); assay: OT_AR_ARSRC1_0480: Odyssey Thera (OT) 8-hour HEK293T Protein-Complementation Assay for Androgen Receptor/SRC-1 Co-activator (AID 2283354);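 also: hits raise the complementation signal above DMSO so AC50 marks enhancers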
# Procedure, shortened: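 Split-Venus PCA, stable HEK293T, AR/SRC-1 fusions; 8 h exposure. Readout: 488nm N/C fluorescence ratio, ≥400 cells/image; fitted upward vs DMSO baseline.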
# [3] = molecular target: Estrogen receptor (Homo sapiens) + Estrogen receptor beta (Homo sapiens) (UniProt P03372+Q92731); assay: OT_ER_ERaERb_1440: Odyssey Thera (OT) 24-hour HEK293T Protein-Complementation Assay for Estrogen Receptor-alpha/-beta Homodimer (AID 2283356);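 also: heteromer of ER alpha and ER beta binding domains; hits raise reporter fluorescence and both agonists and antagonists give an increase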
# Procedure, shortened: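 Fragment complementation between ER alpha (310-547) and ER beta (263-489) ligand-binding domains in HEK293T cells; signal read 24 h post-dosing by laser scanning cytometer. Gain of fluorescence relative to DMSO fitted.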
# [4] = molecular target: Estrogen receptor beta (Homo sapiens) (UniProt Q92731); assay: OT_ER_ERbERb_0480: Odyssey Thera (OT) 8-hour HEK293T Protein-Complementation Assay for Estrogen Receptor-beta/-beta Homodimer (AID 2283357);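 also: active means signal gain over DMSO baseline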
# Procedure, shortened: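 Homodimerization of ER-beta LBD measured by protein-fragment complementation in HEK293T; 8 h dosing; fixed, Draq5 counterstain; fluorescence intensity gain over DMSO baseline, positive fitting direction; laser scanning cytometry.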
# [5] = molecular target: human Thyroid Receptor Alpha (TRa), THRA (gene 7067) (UniProt P10827); assay: NVS_NR_hTRa_Antagonist: NovaScreen (NVS) Nuclear Receptor Binding Assay for human Thyroid Receptor Alpha Antagonism (TRa) (AID 2283362)
# Procedure, shortened: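 Actives from a duplicate 25 uM single-point screen were retested in concentration series. The cell-free antagonist-format binding assay was read by AlphaLISA chemiluminescence at 1 h, scored as signal loss relative to DMSO.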
# [6] = molecular target: human Peroxisome Proliferator-activated Receptor alpha (PPARa), PPARA (gene 5465) (UniProt Q07869); assay: NVS_NR_hPPARa: NovaScreen (NVS) Nuclear Receptor Binding Assay for human Peroxisome Proliferator-activated Receptor alpha (PPARa) (AID 2283359);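 also: activity means loss of TR-FRET signal versus DMSO baseline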
# Procedure, shortened: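 TR-FRET signal measured at 1 h post-dosing; loss-of-signal versus DMSO negative control taken as activity. Extracted gene-protein, cell-free format. Initial single-point duplicates at 25 uM, then concentration-response retests.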
# [7] = molecular target: PGR (gene 5241) (UniProt P06401); assay: NVS_NR_hPR: NovaScreen (NVS) Nuclear Receptor Binding Assay for human Progestron Receptor (PR) (AID 2283360);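 also: active means loss of bound radioligand signal versus DMSO baseline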
# Procedure, shortened: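 Competitive displacement of a labelled radioligand from T47D-derived receptor protein is measured in a cell-free format. Initial testing uses 25 uM in duplicate, with positive and negative controls on every plate.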
# [8] = molecular target: rat Mineralocorticoid Receptor (MR), Nr3c2 (gene 25672) (UniProt P22199); assay: NVS_NR_rMR: NovaScreen (NVS) Nuclear Receptor Binding Assay for rat Mineralocorticoid Receptor (MR) (AID 2283355)
# Procedure, shortened: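 Radioligand displacement, scintillation readout; tissue source adrenalectomized rat brain supernatant. Read 24 h post-dose. Screened in duplicate at 25 uM, DMSO negative control, controls on every plate; actives re-run in concentration series.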
# [9] = molecular target: Retinoic acid receptor alpha (Homo sapiens) (UniProt P10276); assay: NVS_NR_hRAR_Antagonist: NovaScreen (NVS) Nuclear Receptor Binding Assay for human Retinoic Acid Alpha Receptor Antagonism (RAR) (AID 2283358)
# Procedure, shortened: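 Read-out: time-resolved FRET binding signal, 2 h post-dose, cell-free extracted protein. Antagonism scored as signal loss versus DMSO negative control. Primary single-concentration screen at 25 uM in duplicate; concentration series for actives.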
# [10] = molecular target: Retinoic acid receptor alpha (Homo sapiens) (UniProt P10276); assay: NVS_NR_hRARa_Agonist: NovaScreen (NVS) Nuclear Receptor Binding Assay for human Retinoic Acid Alpha Receptor Agonism (RAR) (AID 2283361)
# Description: NVS_NR_hRARa_Agonist is a biochemical, single-readout assay that uses extracted gene-proteins in a cell-free assay. Measurements were taken 2 hours after chemical dosing in a 384-well plate.NVS_NR_hRARa_Agonist is one of one assay component(s) measured or calculated from the NVS_NR_hRARa_Agonist assay. It is designed to make measurements of fluorescent resonance energy transfer, a form of binding reporter, as detected with fluorescent resonance energy transfer signals by Time-Resolved Fluorescence Resonance Energy Transfer (TR-FRET) technology.Data from the assay component NVS_NR_hRARa_Agonist was analyzed into 1 assay endpoint. This assay endpoint, NVS_NR_hRARa_Agonist, was analyzed in the positive analysis fitting direction relative to DMSO as the negative control and baseline of activity. Using a type of binding reporter, gain-of-signal activity can be used to understand changes in the binding as they relate to the gene RARA. Furthermore, this assay endpoint can be referred to as a primary readout, because the performed assay has only produced 1 assay endpoint. To generalize the intended target to other relatable targets, this assay endpoint is annotated to the nuclear receptor intended target family, where the subfamily is non-steroidal. […]
# human Thyroid Receptor Alpha (TRa), THRA (gene 7067), sequence (P10827 whole entry, looked up): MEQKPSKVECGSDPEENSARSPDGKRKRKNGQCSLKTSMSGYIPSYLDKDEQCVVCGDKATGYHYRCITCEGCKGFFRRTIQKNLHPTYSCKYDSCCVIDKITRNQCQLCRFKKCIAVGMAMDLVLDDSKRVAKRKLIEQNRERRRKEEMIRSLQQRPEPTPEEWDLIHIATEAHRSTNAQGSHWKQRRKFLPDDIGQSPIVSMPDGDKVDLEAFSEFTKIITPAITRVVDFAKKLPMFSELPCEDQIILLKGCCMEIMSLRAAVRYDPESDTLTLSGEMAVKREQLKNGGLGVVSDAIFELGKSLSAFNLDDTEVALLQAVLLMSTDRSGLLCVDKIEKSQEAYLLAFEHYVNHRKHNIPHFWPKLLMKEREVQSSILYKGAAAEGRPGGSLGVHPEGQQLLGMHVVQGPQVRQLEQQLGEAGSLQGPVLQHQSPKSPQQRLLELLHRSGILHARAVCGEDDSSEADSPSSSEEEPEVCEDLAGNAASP
# PGR (gene 5241), sequence (P06401 whole entry, looked up): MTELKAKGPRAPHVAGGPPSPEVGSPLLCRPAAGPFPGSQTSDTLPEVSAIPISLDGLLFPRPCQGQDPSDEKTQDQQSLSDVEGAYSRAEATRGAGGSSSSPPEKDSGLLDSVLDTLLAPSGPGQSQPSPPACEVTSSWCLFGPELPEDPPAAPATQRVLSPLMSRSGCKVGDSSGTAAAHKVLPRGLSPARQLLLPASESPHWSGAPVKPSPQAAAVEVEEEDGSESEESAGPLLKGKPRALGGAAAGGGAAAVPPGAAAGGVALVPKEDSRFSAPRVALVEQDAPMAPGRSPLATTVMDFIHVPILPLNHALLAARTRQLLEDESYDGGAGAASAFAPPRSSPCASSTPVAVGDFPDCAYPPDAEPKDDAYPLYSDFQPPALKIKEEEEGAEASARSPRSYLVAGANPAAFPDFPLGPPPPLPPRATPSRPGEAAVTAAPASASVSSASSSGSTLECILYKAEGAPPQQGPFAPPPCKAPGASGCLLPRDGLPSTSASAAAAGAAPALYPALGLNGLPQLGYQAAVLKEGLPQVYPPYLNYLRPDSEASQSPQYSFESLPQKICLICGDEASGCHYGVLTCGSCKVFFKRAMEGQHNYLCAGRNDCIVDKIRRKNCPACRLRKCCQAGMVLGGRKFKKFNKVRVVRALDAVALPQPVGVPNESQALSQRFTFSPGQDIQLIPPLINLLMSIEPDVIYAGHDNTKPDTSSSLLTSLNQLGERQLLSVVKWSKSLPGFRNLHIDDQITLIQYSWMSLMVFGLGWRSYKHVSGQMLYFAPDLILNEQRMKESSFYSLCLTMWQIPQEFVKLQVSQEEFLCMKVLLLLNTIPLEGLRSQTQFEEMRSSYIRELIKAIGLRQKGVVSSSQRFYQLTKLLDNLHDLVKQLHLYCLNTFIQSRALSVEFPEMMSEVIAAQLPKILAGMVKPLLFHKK
# Androgen Receptor/SRC-1 Co-activator, AR (gene 367), sequence (P10275 whole entry, looked up, the tested form may be a part): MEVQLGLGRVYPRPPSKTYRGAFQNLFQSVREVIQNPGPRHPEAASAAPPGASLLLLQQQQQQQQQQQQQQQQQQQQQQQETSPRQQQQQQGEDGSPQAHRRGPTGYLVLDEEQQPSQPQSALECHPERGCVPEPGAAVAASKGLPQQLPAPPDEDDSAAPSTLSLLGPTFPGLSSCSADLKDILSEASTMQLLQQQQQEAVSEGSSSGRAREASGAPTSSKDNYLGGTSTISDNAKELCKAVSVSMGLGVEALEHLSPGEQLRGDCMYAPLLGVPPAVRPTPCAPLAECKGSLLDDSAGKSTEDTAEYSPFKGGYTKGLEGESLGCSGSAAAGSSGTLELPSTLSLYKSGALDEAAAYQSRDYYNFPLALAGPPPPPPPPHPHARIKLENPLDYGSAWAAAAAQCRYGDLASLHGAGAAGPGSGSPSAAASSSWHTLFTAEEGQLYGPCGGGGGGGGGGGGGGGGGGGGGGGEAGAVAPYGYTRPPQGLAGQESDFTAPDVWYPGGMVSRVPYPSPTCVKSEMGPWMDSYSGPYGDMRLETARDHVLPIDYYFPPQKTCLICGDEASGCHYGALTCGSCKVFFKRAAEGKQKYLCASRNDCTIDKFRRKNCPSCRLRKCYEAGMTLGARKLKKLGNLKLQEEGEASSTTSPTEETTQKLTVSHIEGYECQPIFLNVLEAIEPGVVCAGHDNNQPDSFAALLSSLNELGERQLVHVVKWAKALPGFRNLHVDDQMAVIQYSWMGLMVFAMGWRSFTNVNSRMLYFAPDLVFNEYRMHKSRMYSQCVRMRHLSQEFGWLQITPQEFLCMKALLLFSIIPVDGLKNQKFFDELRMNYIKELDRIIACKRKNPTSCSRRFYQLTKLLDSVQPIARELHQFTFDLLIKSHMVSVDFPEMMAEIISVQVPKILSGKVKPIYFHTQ
# Estrogen receptor beta (Homo sapiens), sequence (Q92731 whole entry, looked up, the tested form may be a part): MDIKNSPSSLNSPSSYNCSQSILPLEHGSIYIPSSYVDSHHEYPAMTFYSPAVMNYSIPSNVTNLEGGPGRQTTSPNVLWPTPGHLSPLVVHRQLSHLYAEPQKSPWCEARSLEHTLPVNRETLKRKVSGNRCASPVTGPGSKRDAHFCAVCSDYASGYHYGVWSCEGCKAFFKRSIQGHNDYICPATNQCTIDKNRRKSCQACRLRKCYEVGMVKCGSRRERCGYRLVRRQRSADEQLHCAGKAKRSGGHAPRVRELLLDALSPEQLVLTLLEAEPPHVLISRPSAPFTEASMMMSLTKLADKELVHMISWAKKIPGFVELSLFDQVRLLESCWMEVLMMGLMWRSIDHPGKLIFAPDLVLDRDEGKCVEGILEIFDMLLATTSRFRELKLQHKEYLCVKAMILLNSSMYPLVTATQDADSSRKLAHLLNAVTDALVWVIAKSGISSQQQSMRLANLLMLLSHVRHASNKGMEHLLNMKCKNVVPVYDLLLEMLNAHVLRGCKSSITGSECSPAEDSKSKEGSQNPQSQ
# rat Mineralocorticoid Receptor (MR), Nr3c2 (gene 25672), sequence (P22199 whole entry, looked up): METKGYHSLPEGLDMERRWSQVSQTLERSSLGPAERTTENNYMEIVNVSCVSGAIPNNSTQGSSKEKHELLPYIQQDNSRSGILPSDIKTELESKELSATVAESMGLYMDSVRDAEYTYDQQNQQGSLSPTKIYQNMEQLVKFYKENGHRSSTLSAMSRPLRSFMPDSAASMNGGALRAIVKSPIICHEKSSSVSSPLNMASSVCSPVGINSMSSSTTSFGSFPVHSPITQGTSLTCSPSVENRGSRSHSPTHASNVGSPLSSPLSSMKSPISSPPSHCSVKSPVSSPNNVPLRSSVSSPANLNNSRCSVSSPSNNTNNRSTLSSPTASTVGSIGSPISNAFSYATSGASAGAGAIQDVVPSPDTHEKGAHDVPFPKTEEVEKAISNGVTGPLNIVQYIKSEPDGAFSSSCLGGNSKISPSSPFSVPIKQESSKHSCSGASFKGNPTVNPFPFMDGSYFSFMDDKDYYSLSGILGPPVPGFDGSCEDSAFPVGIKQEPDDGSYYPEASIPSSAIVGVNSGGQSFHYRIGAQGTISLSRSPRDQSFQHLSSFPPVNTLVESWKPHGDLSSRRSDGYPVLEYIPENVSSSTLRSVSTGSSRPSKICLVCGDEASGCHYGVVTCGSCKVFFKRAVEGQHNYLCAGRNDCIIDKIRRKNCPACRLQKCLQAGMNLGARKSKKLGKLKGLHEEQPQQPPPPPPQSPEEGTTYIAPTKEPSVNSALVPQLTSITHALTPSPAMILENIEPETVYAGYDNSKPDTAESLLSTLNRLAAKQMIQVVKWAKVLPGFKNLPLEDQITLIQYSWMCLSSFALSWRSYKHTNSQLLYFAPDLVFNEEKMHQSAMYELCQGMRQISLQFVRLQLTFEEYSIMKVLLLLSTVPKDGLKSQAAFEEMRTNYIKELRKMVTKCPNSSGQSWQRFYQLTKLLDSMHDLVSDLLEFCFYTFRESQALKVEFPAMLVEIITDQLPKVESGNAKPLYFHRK
# Estrogen receptor (Homo sapiens) + Estrogen receptor beta (Homo sapiens), sequence (P03372 whole entry, looked up, the tested form may be a part): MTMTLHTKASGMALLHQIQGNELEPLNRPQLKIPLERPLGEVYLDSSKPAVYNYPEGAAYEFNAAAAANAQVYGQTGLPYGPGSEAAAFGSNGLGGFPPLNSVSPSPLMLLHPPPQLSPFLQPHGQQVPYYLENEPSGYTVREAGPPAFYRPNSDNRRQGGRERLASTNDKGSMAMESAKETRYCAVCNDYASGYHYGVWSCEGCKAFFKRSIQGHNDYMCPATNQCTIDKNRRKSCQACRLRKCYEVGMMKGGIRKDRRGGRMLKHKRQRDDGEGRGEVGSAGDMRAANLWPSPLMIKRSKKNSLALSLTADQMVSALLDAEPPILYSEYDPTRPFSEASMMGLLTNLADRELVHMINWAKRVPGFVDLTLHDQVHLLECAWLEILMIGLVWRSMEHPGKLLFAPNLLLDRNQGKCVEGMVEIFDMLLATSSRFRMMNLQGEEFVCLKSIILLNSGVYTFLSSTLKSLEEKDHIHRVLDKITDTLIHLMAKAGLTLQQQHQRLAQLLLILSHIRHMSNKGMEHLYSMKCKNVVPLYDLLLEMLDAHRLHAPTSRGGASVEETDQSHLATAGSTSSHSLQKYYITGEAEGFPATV
# Estrogen receptor (Homo sapiens) + Estrogen receptor beta (Homo sapiens), sequence (Q92731 whole entry, looked up, the tested form may be a part): as the sequence (Q92731 whole entry, looked up, the tested form may be a part) above
# Retinoic acid receptor alpha (Homo sapiens), sequence (P10276 whole entry, looked up): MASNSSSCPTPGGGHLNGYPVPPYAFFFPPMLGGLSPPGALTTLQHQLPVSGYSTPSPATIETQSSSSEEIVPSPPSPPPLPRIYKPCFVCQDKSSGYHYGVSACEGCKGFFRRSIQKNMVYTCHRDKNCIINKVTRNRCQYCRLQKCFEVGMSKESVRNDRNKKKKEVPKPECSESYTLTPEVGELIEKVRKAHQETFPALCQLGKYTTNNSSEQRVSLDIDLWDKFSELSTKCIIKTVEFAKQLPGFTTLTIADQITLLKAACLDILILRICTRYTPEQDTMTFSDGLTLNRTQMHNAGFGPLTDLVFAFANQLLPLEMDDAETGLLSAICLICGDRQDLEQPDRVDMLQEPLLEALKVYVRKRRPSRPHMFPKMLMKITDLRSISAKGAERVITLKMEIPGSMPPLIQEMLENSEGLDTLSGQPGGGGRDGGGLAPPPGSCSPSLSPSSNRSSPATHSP
smiles,measurement,setting,value
CC(C)(C)c1cc(O)c(C(C)(C)C)cc1O,AC50,[1],50 µM (active)
same,outcome,[2],inactive
same,outcome,[3],inactive
same,outcome,[4],inactive
COCCOCCOC,outcome,[1],inactive
same,outcome,[3],inactive
same,outcome,[4],inactive
Cc1nc(-c2ccc3c(c2)CCN(CCC2CCC(NC(=O)/C=C/c4ccc(F)cc4)CC2)CC3)no1 (stereo not given),outcome,[1],inactive
same,outcome,[2],inactive
same,outcome,[3],inactive
same,outcome,[4],inactive
same,outcome,[5],inactive
Cc1ccc(N(C)C)cc1,outcome,[1],inactive
same,outcome,[2],inactive
same,outcome,[3],inactive
Cc1cc(NC(=O)C(=O)O)cc(C)c1Oc1ccc(O)c2c1CCC2,outcome,[1],inactive
same,outcome,[2],inactive
same,outcome,[6],inactive
same,AC50,[7],7.64 µM (active)
same,outcome,[5],inactive
COc1ccc(S(=O)(=O)N2C(=O)[C@@](c3ccccc3OC)(N3C[C@H](O)C[C@H]3C(=O)N(C)C)c3cc(Cl)ccc32)c(OC)c1,AC50,[1],40.4 µM (active)
same,AC50,[2],27.2 µM (active)
O=C(O)Cc1ccccc1Nc1c(Cl)cccc1Cl,outcome,[2],inactive
same,outcome,[3],inactive
Cc1oc(-c2ccccc2)nc1CCOc1cccc2c1ccn2CCC(=O)O,outcome,[3],inactive
NS(=O)(=O)c1cc2c(cc1Cl)NCNS2(=O)=O,outcome,[3],inactive
same,outcome,[4],inactive
CCCCc1ccc2c(n1)[C@@H](c1ccc(OC)cc1C[C@H](C)C(=O)O)[C@H](C(=O)O)[C@H]2c1ccc2c(c1)OCO2,outcome,[3],inactive
CN[C@H]1CC[C@@H](c2ccc(Cl)c(Cl)c2)c2ccc(S(N)(=O)=O)cc21,AC50,[1],17.4 µM (active)
same,AC50,[2],19.9 µM (active)
same,outcome,[7],inactive
CCCCCCCCCCCCCO,outcome,[3],inactive
same,outcome,[4],inactive
CCCCCCCCCCC,outcome,[1],inactive
same,outcome,[3],inactive
Cc1cccc(C)c1O,outcome,[1],inactive
same,outcome,[2],inactive
same,outcome,[3],inactive
same,outcome,[4],inactive
Cc1cccc([N+](=O)[O-])c1C,outcome,[1],inactive
same,outcome,[3],inactive
same,outcome,[4],inactive
CCCCCCCCCCCC(=O)OC,outcome,[3],inactive
COc1cc(-c2nc(NC(=O)c3cc4cc(C)cc(C)c4n3CC(=O)O)sc2CCC2CCCCC2)c(OC)cc1Cl,AC50,[1],10.5 µM (active)
same,AC50,[2],49.1 µM (active)
same,outcome,[3],inactive
same,outcome,[4],inactive
Cc1ccc(C)c(O)c1C,outcome,[1],inactive
same,outcome,[2],inactive
CCOC(=O)CCC(=O)OCC,AC50,[8],25 µM (active)
same,outcome,[3],inactive
same,outcome,[4],inactive
C[C@]12C=CC(=O)C=C1CC[C@@H]1[C@@H]2C(=O)C[C@@]2(C)[C@H]1CC[C@]2(O)C(=O)CO,AC50,[8],0.178 µM (active)
same,outcome,[4],inactive
Cc1ccc(C)c(C)c1,outcome,[1],inactive
same,outcome,[2],inactive
same,outcome,[3],inactive
same,outcome,[4],inactive
Cc1ccccc1Cl,outcome,[1],inactive
same,outcome,[2],inactive
CN1CCCC1=O,outcome,[3],inactive
CCCCCCOCCO,outcome,[3],inactive
O=c1[nH]cc(F)c(=O)[nH]1,outcome,[8],inactive
same,outcome,[3],inactive
same,outcome,[4],inactive
COc1cc(C=O)ccc1O,outcome,[1],inactive
same,outcome,[2],inactive
same,outcome,[3],inactive
same,outcome,[4],inactive
Cc1cccc(Nc2cc(Cl)nc(SCC(=O)O)n2)c1C,outcome,[1],inactive
same,outcome,[2],inactive
same,outcome,[3],inactive
same,outcome,[4],inactive
CCCCCC(=O)O,outcome,[1],inactive
same,outcome,[3],inactive
same,outcome,[4],inactive
CNC(=O)[C@H]1O[C@@H](n2cnc3c(NCc4cc(Cl)ccc4OCc4cc(C)no4)ncnc32)[C@H](O)[C@@H]1N,outcome,[1],inactive
same,outcome,[2],inactive
same,outcome,[3],inactive
same,outcome,[4],inactive
O=[N+]([O-])C(CO)(CO)CO,outcome,[3],inactive
COc1ccc2c(c1)c(CC(=O)O)c(C)n2C(=O)c1ccc(Cl)cc1,outcome,[1],inactive
same,outcome,[2],inactive
same,outcome,[9],inactive
CCOc1ccc2c(c1)C(C)=CC(C)(C)N2,outcome,[1],inactive
same,outcome,[2],inactive
same,outcome,[6],inactive
same,AC50,[7],9.2 µM (active)
same,outcome,[5],inactive
CC(=O)Oc1ccccc1C(=O)O,outcome,[1],inactive
same,outcome,[2],inactive
same,outcome,[3],inactive
same,outcome,[4],inactive
CCCCN(CCCC)CCCC,outcome,[3],inactive
same,outcome,[4],inactive
COCCOC[C@H](CC1(C(=O)NC2CCC(C(=O)O)CC2)CCCC1)C(=O)Oc1ccc2c(c1)CCC2 (stereo not given in full),outcome,[1],inactive
same,outcome,[2],inactive
same,outcome,[3],inactive
same,outcome,[4],inactive
same,outcome,[7],inactive
COc1ccc(C)cc1N,outcome,[1],inactive
same,outcome,[2],inactive
same,outcome,[9],inactive
CC1=C(/C=C/C(C)=C/C=C/C(C)=C/CO)C(C)(C)CCC1,outcome,[10],inactive
CCCCOC(=O)CCCCCCCCC(=O)OCCCC,outcome,[10],inactive
